Test results as given in article PMC5540273 (PLoS ONE, 2017).

These compounds were tested on T1, VPS34. Details: concentration: 1 μM, replicates: in singlicate; n = 1.
T1 construct: gene PIK3C3
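Further: KINOMEscan kinase panel screen.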

SMILES	%Inh [%]
COc1ccc(NC(=O)c2ccoc2)cc1-c1ccc(C(=O)NCC2CC2)cc1 [GW810437]	11
O=C(Nc1n[nH]c2nc(-c3ccccc3O)ccc12)C1CC1 [SB-711880]	0
CNc1nccc(-c2ccc3c(N)n[nH]c3c2)n1 [GSK2206003]	15
c1ccc(Oc2ccc(Nc3ccnc4cc(-c5ccc(CN6CCCCC6)o5)ccc34)cc2)nc1 [GW567143]	0
Cc1ccc(NC(=O)c2ccc(Cl)c(Cl)c2)cc1-c1ccc(C(=O)Nc2ccncc2)cc1 [GSK1398460]	0
CC(C)(C)c1ccc(C(=O)Nc2cn3cc(-n4ccnc4)ccc3n2)cc1	39
Cl.Cl.NCC(NC(=O)c1cc(-c2cccnc2)c(-c2ccnc3[nH]ccc23)s1)c1ccccc1 (stereo not shown) [GSK1323434]	45
Cc1ccc(Nc2ccnc(Nc3ccc(C)c(F)c3)n2)cc1O.Cl [GW582868]	0
O=C(Nc1n[nH]c2nc(-c3cccc(O)c3)ccc12)C1CC1 [SB-711805]	23
COc1cccc(NC(=O)NCCNc2ccnc(Nc3ccc(F)cc3)n2)c1 [GSK1379879]	0
Cc1cc(-c2c(-c3ccc(F)cc3)ncn2CCCN2CCOCC2)nc(N)n1 [SB-222517]	29
COc1ccc(C)c(Nc2ccnc(Nc3ccc(-c4cnc[nH]4)cc3)n2)c1.Cl [GW784041]	54
CN(C)CCNS(=O)(=O)c1ccc(-c2ccnc3[nH]ccc23)cc1 [GSK977620]	57
COc1cccc(CC(=O)N2CCc3cc(-c4cn(C)c5ncnc(N)c45)ccc32)c1 [GSK2608899]	0
COC(=O)Nc1nc2cc(Oc3ccc(NC(=O)Nc4cccc(SC)c4)cc3)ccc2[nH]1.Cl [GW697999]	18
Cc1ccc(O)cc1Nc1ccnc2cc(-c3ccc(CN4CCCCC4)o3)ccc12 [GW557777]	0
CN(c1ccc2c(c1)nc(NCc1ccccc1)n2C)c1ccnc(Nc2ccc(CS(C)(=O)=O)cc2)n1.Cl [GW811603]	40
COc1cccc(C2=C(Nc3cccc(O)c3)C(=O)NC2=O)c1 [SB-390771]	0
CC(C)NCC(Cc1ccccc1)NC(=O)c1cc(Br)c(-c2ccnc3[nH]ccc23)s1.Cl.Cl (stereo not shown) [GSK1383281]	0

SMILES	%Inh [%]
Cc1ccc(O)cc1Nc1ccnc2ccc(C(C)(C)C)cc12 [GW856805]	51
NCCC(NC(=O)c1cc(Br)c(-c2ccnc3[nH]ccc23)s1)c1ccccc1.O=C(O)C(F)(F)F.O=C(O)C(F)(F)F (stereo not shown) [GSK1307810]	25
COc1ccc(C2=C(Nc3cccc(O)c3)C(=O)NC2=O)cc1 [SB-390766]	0
O=C(O)C(F)(F)F.O=c1[nH]ccc2nc(N[C@@H]3CCNC3)nc(Nc3cc(Cl)cc(Cl)c3)c12 [GSK2188764]	78
Cc1ccc(C)c(NC(=O)Nc2ccc(C)c(-c3ccc(C(=O)Nc4ccncc4)cc3)c2)c1 [GSK1398473]	0
Cn1cc(-c2ccc3c(c2)CCN3C(=O)Cc2cc(F)cc(F)c2F)c2c(N)ncnc21 [GSK2634140]	16
N#Cc1cnc2cc(-c3cnc(CNCCN4CCOCC4)s3)ccc2c1Nc1ccc(Oc2ccccc2)cc1 [GW664114]	0
CN1CCN(Cc2ccc(NC(=O)Nc3ccc(N(C)c4ccnc(Nc5ccc(CS(C)(=O)=O)cc5)n4)cc3)cc2)CC1.Cl [GW827654]	42
Fc1cc(Cl)ccc1Nc1ccnc2cc(-c3ccc(CN4CCOCC4)o3)ccc12 [GW560109]	0
Cl.N#CCc1ccc(Nc2nccc(Nc3ccc(Oc4ccccc4)cc3)n2)cc1 [GW639905]	0
CN(c1ccc(F)c(NC(=O)c2cccc(OC(C)(C)C#N)c2Cl)c1)c1ccc2nc(NC(=O)C3CC3)sc2n1	0
CN(C)c1ncnc2nc[nH]c12 [SKF-31736]	47
O=C(Nc1c(F)cccc1F)c1cc(C(=O)c2ccccc2F)c[nH]1 [GSK1326180]	5
Nc1ncc(-c2ccc3nccc(-c4ccncc4)c3c2)cc1S(=O)(=O)N1CCCCC1 [GSK1693850]	95.5
Fc1cc(Cl)ccc1Nc1ccnc2cc(-c3ccc(CN4CCSCC4)o3)ccc12 [GW560106]	0
CS(=O)(=O)c1cccc(CNc2nc(Nc3ccc4c(c3)CCC(=O)N4)ncc2C(F)(F)F)c1	0
COC(=O)Nc1nc2ccc(Oc3ccc(CC(=O)Nc4cc(C(F)(F)F)ccc4F)cc3)cc2[nH]1 [GW680903]	0
Cl.Cl.NC(CNC(=O)c1cc(Br)c(-c2ccnc3[nH]ccc23)s1)c1ccccc1 (stereo not shown) [GSK1322949]	59
